Among the data in PubChem BioAssay are z-score values, retold here.

Calls of active or inactive are those of the source.

Experiment [1] can be described thus: compound effects on lung adenocarcinoma cell viability – A549, calcein-AM fluorescence, 48 h, basal, profiling panel (AID 1162). To be noted: higher = more signal.
Experiment [2] is described as follows: compound effects on differentiated 3T3-L1 adipocyte viability – cell-based, 3T3-L1 adipocytes, calcein-AM fluorescence, 48 h, basal, profiling panel (AID 1163). The conditions noted are these: 3T3-L1 adipocytes viability, higher = more signal.
The nature of experiment [3]: compound effects on hepatocellular carcinoma cell viability – HepG2, calcein-AM fluorescence, 48 h, basal, profiling panel (AID 1164). The conditions noted are these: higher = more signal.
Experiment [4] is described as follows: compound effects on multiple myeloma cell viability – MM1S, calcein-AM fluorescence, 48 h, basal, profiling panel (AID 1165). The conditions noted are these: higher = more signal.
A short description of experiment [5]: calcein-AM signal in unstimulated myeloma cells – cell-based, calcein-AM fluorescence, 48 h, PK04 Diversity Set, profiling panel (AID 1166).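 Note: cells grown under basal conditions without added stimulus.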 To be noted: RPMI8226 myeloma viability, higher = more signal.
A short description of experiment [6]: JC-1 mitochondrial signal, unstimulated HepG2 cells – cell-based, JC-1 fluorescence, 24 h, 100 nL compound, profiling panel (AID 1167). To be noted: HepG2 mitochondrial potential, higher = more signal.
Experiment [7] is described as follows: JC-1 mitochondrial signal, unstimulated adipocytes – cell-based, JC-1 fluorescence, 3T3-L1 adipocytes, 24 h, 100 nL compound, profiling panel (AID 1168). To be noted: JC-1 mitochondrial fluorescence, higher = more signal, called active from +8 up or from −8 down.
Experiment [8] is described as follows: JC-1 mitochondrial signal, unstimulated myeloma cells – cell-based, JC-1 fluorescence, RPMI8226, 24 h, 100 nL compound, profiling panel (AID 1169). The conditions noted are these: JC-1 mitochondrial potential fluorescence, higher = more signal.
A short description of experiment [9]: JC-1 mitochondrial signal, unstimulated MM1S myeloma – cell-based, JC-1 fluorescence, 24 h, 100 nL compound, profiling panel (AID 1170). The conditions noted are these: MM1S mitochondrial potential, higher = more signal.
Experiment [10] in a line: resazurin metabolic signal in A549 cells – cell-based, resazurin fluorescence, 24 h, PK04 Diversity Set, profiling panel (AID 1171). To be noted: A549 viability, higher = more signal, called active from +8 up or from −8 down. (Alamar Blue is a resazurin reagent that responds to reducing activity.)
Note: test concentration not given here.

Consider `COC(=O)[C@@]1(Cc2ccc(OC)cc2)[C@H]2c3cc(C(=O)N(C)C)n(Cc4ccc(OC)c(OC)c4)c3C[C@H]2CN1C(=O)c1ccccc1`, for which the z-score in [1] is -1.72; in experiment [2] it was -0.204; in [3] it was -1.18; in [4], -1.32; in [5] it was -2.07; in [6], 0.297. For the same compound, the z-score was -1.29 (inactive) in [7], -0.605 in experiment [8], -1.11 in experiment [9] and -1.35 (inactive) in experiment [10].
As for `COC(=O)c1nc2oc1CC[C@@H](CO)NC(=O)N(C)Cc1cn(nn1)C[C@H](Cc1ccccc1)NC2=O`, the z-score in experiment [1] is -0.0651; in experiment [2], -0.734; in experiment [3], 0.786; in [4], 0.648; in experiment [5] it was 0.854; in experiment [6], 0.136. The z-score in experiment [7] was 0.694 (inactive); in experiment [8] it was 0.263; in experiment [9] it was -1.48; in experiment [10], -0.0624 (inactive).
Take `COc1ccc([Si](C)(C)[C@@H]2[C@@H](CCO)O[C@]3(C(=O)N(Cc4cccc(N5CCCCC5=O)c4)c4ccccc43)[C@H]2C)cc1`: the z-score in [1] is -0.86; in experiment [2], 0.161; in experiment [3], -1.7; in [4], -2.75; in [5] it was -1.65; in experiment [6], -1.94. In addition, the z-score in [7] is 0.128 (inactive); in experiment [8], -1.02; in experiment [9], -1.43; in experiment [10], -0.55 (inactive).
`C/C=C/[C@H](CCn1cc([C@H](O)c2ccccc2)nn1)[Si](C)(C)c1ccc(OC)cc1`: the z-score in [1] is -0.0186; in experiment [2], -0.358; in experiment [3], -0.689; in experiment [4] it was -1.58; in experiment [5] it was -1.43; in experiment [6], -1.4. Besides, the z-score was 0.644 (inactive) in experiment [7], -0.569 in [8], -0.629 in [9] and 0.22 (inactive) in [10].
As for `O=C(NCc1ccccc1)[C@@H]1c2ccccc2C(=O)N(Cc2cc(F)cc(C(F)(F)F)c2)[C@H]1c1ccc(CO)cc1`, the z-score in [1] is 1.5; in experiment [2], -0.115; in [3], 1.37; in experiment [4], 0.105; in experiment [5] it was -0.161; in experiment [6] it was 1.88. The z-score in experiment [7] is 0.079 (inactive); in experiment [8] it was 0.79; in experiment [9], -0.511; in experiment [10], -0.811 (inactive).
For the compound `C=CCC(OC(C)=O)[C@@H]1[C@@H](N(Cc2ccc(-c3cccc(C(F)(F)F)c3)o2)C(=O)c2ccc(C)cc2)c2cc(OCCCO)ccc2N1C(=O)c1ccc2ccccc2n1` (stereo not given in full), the z-score in experiment [1] is 1.03; in experiment [2], 0.27; in [3], 1.91; in [4] it was -0.0472; in [5] it was -0.526; in [6], 2.67. In addition, the z-score is -0.351 (inactive) in [7], 0.962 in experiment [8], -0.165 in experiment [9] and 0.16 (inactive) in experiment [10].
Take `COC(=O)C(CC#Cc1ccc2c(c1)[C@]1(C(=O)N2)[C@H](C(=O)N2CCCCCCC2)[C@H]2C(=O)O[C@H](c3ccccc3)[C@H](c3ccccc3)N2[C@@H]1c1ccccc1OCCO)C(=O)OC`: the z-score is -0.65 in experiment [1]; 0.091 in experiment [2]; 0.491 in [3]; -0.216 in [4]; -0.421 in [5]; 0.0896 in [6]. Further, the z-score in [7] is 1.09 (inactive); in [8] it was -0.835; in experiment [9] it was -1.33; in experiment [10], 0.901 (inactive).
Consider `O=C1C2C=CC(C(O)CCc3ccccc3)N(Nc3ccccc3)C2C(=O)N1c1ccccc1` (stereo not given), for which the z-score in experiment [1] is -1.22; in experiment [2], -1.12; in experiment [3], 0.203; in experiment [4], -0.46; in experiment [5], 0.198; in [6], -2.35. In addition, the z-score was -0.727 (inactive) in [7], -0.278 in experiment [8], -0.174 in [9] and -0.424 (inactive) in experiment [10].
Turning to `CN1C(=O)C2C=CC(C(O)C=Cc3ccc([N+](=O)[O-])cc3)N(N3CCCCC3)C2C1=O` (stereo not given), the z-score in experiment [1] is -1.1; in experiment [2], -1.15; in experiment [3], -0.382; in experiment [4], -0.351; in [5], 0.107; in [6] it was -1.77. Also, the z-score in experiment [7] was -1.31 (inactive); in experiment [8], -0.834; in experiment [9] it was -0.4; in [10] it was -0.244 (inactive).
Consider `CCOC(=O)C1=CC[C@@H](c2cccc(Cl)c2)N(S(=O)(=O)c2ccc(C)cc2)[C@H]1c1ccc(C#N)cc1`, for which the z-score in [1] is 0.384; in experiment [2] it was -1.03; in [3] it was -0.474; in [4], -0.692; in [5] it was -0.704; in [6], 1.38. The z-score in [7] was 0.0503 (inactive); in experiment [8], -0.62; in [9] it was -1.29; in experiment [10] it was 1.27 (inactive).
On to `[N-]=[N+]=NCc1ccccc1[C@H]1OC(c2ccc(OCCCO)cc2)=N[C@@]1(Cc1ccccc1)C(=O)NCC(O)CO` (stereo not given in full), for which the z-score was 0.347 in experiment [1]; -0.445 in experiment [2]; 0.547 in experiment [3]; -1.9 in [4]; -1.36 in experiment [5]; 0.831 in experiment [6]. In addition, the z-score in [7] is -0.699 (inactive); in experiment [8], -0.399; in experiment [9], -1.11; in experiment [10] it was 0.951 (inactive).
With `CCCNC(=O)[C@@]1(C)c2ccccc2C(=O)N(Cc2cc(F)cc(C(F)(F)F)c2)[C@H]1c1ccc(CO)cc1`, the z-score was -0.575 in experiment [1]; 0.237 in experiment [2]; -0.14 in experiment [3]; -0.0049 in experiment [4]; 1.18 in experiment [5]; 2.08 in [6]. Further, the z-score in [7] was 0.224 (inactive); in experiment [8], 0.795; in experiment [9] it was -0.749; in [10] it was 1.79 (inactive).
Consider `CN1C(=O)C2C(C1=O)C1C=C(c3ccc(CO)cc3)C2C(C2CC2)N1Cc1sc2ccccc2c1Cl` (stereo not given), for which the z-score in experiment [1] was -0.245; in experiment [2], 0.612; in experiment [3], 1.79; in [4], -3.2; in [5] it was -4.33; in experiment [6] it was 2.19. The z-score in experiment [7] is 0.46 (inactive); in [8], -0.957; in [9] it was -2.05; in experiment [10] it was -2.15 (inactive).
Turning to `COc1ccc([Si](C)(C)[C@@H]2[C@@H](CCn3cc([C@H](O)c4ccccc4)nn3)O[C@]3(C(=O)N(C)c4ccccc43)[C@H]2C)cc1`, the z-score is -0.536 in experiment [1]; 1.27 in experiment [2]; -1.01 in [3]; -2.69 in experiment [4]; -3.85 in [5]; 0.988 in [6]. The z-score in [7] was -0.42 (inactive); in experiment [8] it was -0.866; in [9] it was -0.252; in experiment [10], -1.89 (inactive).
As to `C=CCOC(=O)[C@@H]1[C@H]2C(=O)O[C@H](c3ccccc3)[C@H](c3ccccc3)N2[C@H](c2ccc(OCCOC(=O)[C@H]3C[C@H]4C(=O)N[C@@H](CC(C)C)C(=O)N4[C@H]3c3cccc(OCCO)c3)cc2)[C@@]12C(=O)Nc1ccc(I)cc12`, the z-score in [1] was 0.704; in experiment [2], 1.54; in experiment [3] it was -0.533; in experiment [4] it was -0.727; in experiment [5] it was -1.34; in experiment [6] it was -1.91. The z-score in experiment [7] was 1.59 (inactive); in [8], -0.946; in experiment [9], -1.2; in experiment [10] it was -0.304 (inactive).
Take `COc1cc(CO)cc(I)c1O[C@H]1C=C(C(=O)NCCO)C[C@@H](N(CCc2cccc(F)c2)C(=O)CCC2CCCC2)[C@@H]1O`: the z-score in experiment [1] is -1.5; in experiment [2], 2.06; in experiment [3], -2.23; in experiment [4], -3.19; in experiment [5], -4.28; in [6] it was -1.09. In addition, the z-score in experiment [7] was 0.525 (inactive); in experiment [8], -1.2; in experiment [9] it was -1.96; in experiment [10], -2.26 (inactive).
